RAD52 anneal inh: inhibitors of human RAD52 DNA annealing; P43351; recombinant RAD52 DNA annealing, FRET fluorescence; inhibition, % at 18.7 µM; 360,000 tested, 0.46% active; AID 651710;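 active = every replicate showing at least 50% inhibition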
MLL AF4-AF9 inh: blocks AF4 peptide binding to human AF9. P42568. AlphaScreen, biotin-AF4 peptide binding to FLAG-AF9. inhibition, % at 10 µM. 350,000 tested, 0.47% active;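 active = every replicate reaching a set inhibition limit, whatever the replicate mean, cut at about 25% in these data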;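 also: 0% = plate neutral control median and 100% = total signal loss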
NSD2 inh: inhibitors of human histone methyltransferase NSD2. inhibition, % at 12.5 µM. O96028. 310,000 tested, 0.54% active. NSD2 peptide methylation, AlphaScreen, 120 min; in the data active = inhibition above about 50%
CASP6 VEID inh: inhibitors of human caspase-6; P55212; purified caspase-6, Z-VEID-R110 cleavage fluorescence; inhibition, % at 12.5 µM; 350,000 tested, 0.53% active; AID 686996;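 active = mean inhibition across replicates at least about 35%, with every replicate also reaching that limit, limit read from the data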;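 also: 0% = median of neutral control wells and 100% = no fluorescence left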
rRNA inh HTS: inhibits bacterial ribosomal RNA function over humanized ribosomes; E. coli WT GFP vs humanized-ribosome RFP mutants, fluorescence, 24 h; stronger effect = lower value; DMSO median 0, no signal -100; AID 720706; GFP signal change (wild-type ribosome), % (test concentration not listed); 350,000 tested, 1.6% active;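 active = significant combined selectivity score with lowered wild-type GFP, culture density cut under 30%, mutant RFP and density less affected; inactive = any of these conditions unmet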
The depositor's hits bear a star; . = no result given; ! = not active in a repeat. Only some compounds are listed: those with a hit (about 2.5% of all), similar ones and a draw of the others.

SMILES	RAD52 anneal inh	MLL AF4-AF9 inh	NSD2 inh	CASP6 VEID inh	rRNA inh HTS
CCCS(=O)(=O)c1ccc(COC(=O)c2cccc(NC(=O)C(C)C)c2)cc1	-12	1	0	-4	-39*
O=S(=O)(Nc1ccc(-n2cccc2)cc1)c1ccc(Cl)c(Cl)c1	-11	0	2	4	-45*
CC1CCCC(NCC(O)COC(c2ccc(F)cc2)c2ccc(F)cc2)C1C (centres undefined)	44	9	-2	2	-53*
COc1ccc(-c2nn(-c3ccccc3)cc2/C=C/C(=O)N2CCOCC2)cc1OC	-6	5	-2	4	-24*
Cc1ccc2c(Cl)c(C)c(N3CCCC3)nc2n1	6	-2	-2	0	-36*
O=C(Nc1cccnc1)c1ccc(Cl)c(S(=O)(=O)N2CCc3ccccc32)c1	-6	-1	-1	-3	-26*
O=C(NN1C(=O)/C(=C/C=C/c2ccco2)SC1=S)c1ccccc1O	-214	3	.	92*	-6
CC(C)C[C@@H]1COc2cccc(N3CCCC3)c2S(=O)(=O)N1	-3	3	.	-1	-28*
Cc1nnc(-c2ccc(N3CCOCC3)c([N+](=O)[O-])c2)o1	.	.	1	.	.
COC(=O)c1c(NC(=O)C2CC2)sc2c1CCN(C(C)=O)C2	5	-4	.	3	-1
O=C(Nc1ccc(Cl)cc1)Nc1ccon1	-9	-2	-3	0	-38
C[C@H](CO)N1C[C@H](C)[C@@H](CN(C)S(=O)(=O)c2ccc(F)cc2)Oc2c(NC(=O)NC3CCCCC3)cccc2C1=O	-7	49*!	.	1	-7
COc1ccccc1Nc1ncnc2c1c(C)c(C)n2CCCN(C)C	10	7	9	2	6
COc1ccc2c3c(n(C)c2c1)[C@H](CO)NCC31CCN(Cc2ccc(-c3ccccn3)cc2)CC1	82*	30*	.	.	-7
O=C(COc1cccc2ccccc12)NNC(=O)Nc1ccccc1	-13	.	7	0	-33*
COc1ccc(-c2cnc3c(c2)C(=O)N([C@@H](C)CO)C[C@@H](C)[C@H](CN(C)S(=O)(=O)c2ccc(OC)cc2)O3)cc1	.	.	.	.	0
Cc1cc2c(NC(=O)Nc3ccc(F)cc3)cccc2nn1	1	.	1	68*	-6
Nc1c(-c2ccccc2)c(CSc2nc3ccccc3[nH]2)nn1-c1cccc(Cl)c1	-28	-4	2	-1	.
COc1ccc2c3c(n(C)c2c1)[C@H](CO)N(C(=O)c1ccccc1)CC31CN(C)C1	.	10	.	.	2
CCOc1ccc(CN(C)CC(=O)NCc2ccccc2Cl)cc1	-15	-3	0	1	-28*
COc1cccc(/C=C(\C#N)c2nc3ccc(C)cc3[nH]2)c1OCC(=O)O	-31	-2	-4	4	29
O=C(O)CCCC[C@@H]1SC[C@@H]2NC(=O)N[C@@H]21	-7	97*	.	-5	5
CC1(C)CC(=O)C=C(c2ccc(COC(=O)Cc3ccccc3)cc2)C1=O	1	4	.	2	-22*
CC(/C=C/c1ccco1)=N\NC(=O)c1cc(C)[nH]n1	.	.	3	.	.
O=C(c1cc(-c2ccc(Br)cc2)nc2ccccc12)N1CCC1	-29	-6	2	-2	-25*
SMILES	RAD52 anneal inh	MLL AF4-AF9 inh	NSD2 inh	CASP6 VEID inh	rRNA inh HTS
COc1cccc(NC(=O)COC(=O)c2n[nH]c3ccccc23)c1	.	.	0	.	.
COc1ccc(CN(C)C[C@H]2Oc3c(NC(=O)c4cnccn4)cccc3C(=O)N([C@@H](C)CO)C[C@@H]2C)cc1	-23	-2	.	-1	-7
C[C@H](CO)N1C[C@H](C)[C@H](CN(C)C)Oc2cc(-c3ccc(C#N)cc3)ccc2S1(=O)=O	0	0	.	0	0
COc1ccc(S(=O)(=O)Nc2ccc3c(c2)C(=O)N([C@H](C)CO)C[C@@H](C)[C@H](CN(C)C(=O)CCC(F)(F)F)OCCCC[C@@H](C)O3)cc1	18	0	.	-1	1
COCCNCCOc1ccccc1-c1ccccc1	-4	.	1	-3	-6
COc1ccc2cc(C(c3nnnn3C3CCCC3)N3CCc4ccccc4C3)c(=O)[nH]c2c1 (centres undefined)	-40	.	0	47*	2
COc1ccc(Nc2ccc(Nc3ccc(OC)cc3)nn2)cc1	5	4	2	.	-3
CC(C)NC(=O)N1[C@H](CO)[C@@H](c2ccc(C#CC3CC3)cc2)[C@@H]1C#N	-57	-1	.	3	14
O=C(COc1ccc2ccccc2c1Br)N1CCOCC1	.	.	-2	.	.
COc1ccc2c3c(n(C)c2c1)[C@@H](CO)N(C(=O)c1ccccc1)CC31CN(Cc2ccccc2OC)C1	.	.	.	.	-4
Cc1ccc(CN(C)C(=O)c2ccc(NS(=O)(=O)c3ccc4[nH]c(=O)[nH]c4c3)cc2)cc1	-10	8	1	7	0
CC[C@H](C)/C=C(C)/C=C/c1cc2c(cn1)C(=O)[C@@](C)(OC(C)=O)C(O)=C2Cl	-31	6	.	51*	.
CCn1c(=O)c([N+](=O)[O-])c(N2CCN(Cc3ccc4c(c3)OCO4)CC2)c2ccccc21	-16	7	3	-1	-24*
CN(C)c1ccc2c(c1)[C@H]1C[C@H](CC(=O)NCc3ccc(Oc4ccccc4)cc3)O[C@@H](CO)[C@H]1O2	6	11	.	-1	-5
CC(C)C(=O)Nc1ccc2c(c1)C(=O)N(C)[C@@H]1CC[C@H](CC(=O)NCC3CC3)O[C@@H]1CO2	4	-3	.	-1	4
OC[C@@H]1[C@H](c2ccc(C#CC3CCCC3)cc2)[C@H]2CN(CCC(F)(F)F)CCCCN12	34	25*	.	2	-58
Cc1ccccc1-c1cnc2c(c1)C(=O)N([C@@H](C)CO)C[C@@H](C)[C@H](CN(C)Cc1ccncc1)O2	-1	-2	.	-1	-3
Cc1ccc(-c2cc(C(=O)NNC(=O)c3csc(N4CCOCC4)n3)c3ccccc3n2)cc1	-14	-4	0	2	-19*
Cc1cc(C(=O)COC(=O)c2ccc(Br)o2)c(C)n1C	-13	9	4	2	-23*
COc1cc(/C=C2\SC(N3CCCCC3)=NC2=O)cc(OC)c1OC	-2	2	10	-3	-28*
COc1ccc(NC(=O)N(C)C[C@@H]2Oc3ccc(NC(=O)CCC(F)(F)F)cc3C(=O)N([C@@H](C)CO)C[C@@H]2C)cc1	-12	-4	.	3	-2
